In article PMC7862700, “An all-to-all approach to the identification of sequence-specific readers for epigenetic DNA modifications on cytosine”:

Experiments:
Assay in all cases: DAPPL (digital affinity profiling via proximity ligation, sequencing); 10 mM Tris-HCl pH 7.5, 50 mM NaCl, 1 mM DTT, 4% glycerol, room temperature, 30 min; GST-TFs on glutathione beads, 16-mer random dsDNA library, 0.1% formaldehyde crosslink after washing; high values mean tight binding
Details in all cases: protein: recombinant; tags: N-terminal GST; dsDNA, one strand shown
FLI1 = target: T1, FLI1 (Homo sapiens, UniProt Q01543 1-452)
T1 sequence: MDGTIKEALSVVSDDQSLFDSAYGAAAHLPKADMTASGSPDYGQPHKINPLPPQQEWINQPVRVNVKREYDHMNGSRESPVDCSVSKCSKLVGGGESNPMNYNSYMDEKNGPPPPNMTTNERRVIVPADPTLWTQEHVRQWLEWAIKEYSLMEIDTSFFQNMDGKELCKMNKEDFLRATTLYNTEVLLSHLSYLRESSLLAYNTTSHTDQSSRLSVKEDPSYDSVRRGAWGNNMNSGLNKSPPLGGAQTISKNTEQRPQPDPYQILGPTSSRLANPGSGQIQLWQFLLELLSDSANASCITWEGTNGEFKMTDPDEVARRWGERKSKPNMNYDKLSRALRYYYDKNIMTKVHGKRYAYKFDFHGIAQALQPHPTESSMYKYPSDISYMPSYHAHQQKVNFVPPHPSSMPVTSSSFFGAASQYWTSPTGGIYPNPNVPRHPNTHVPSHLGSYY
Outline: (§1)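 Human transcription factors fused to GST were expressed in yeast, captured on glutathione beads, given DNA barcodes and pooled with a GST-only negative control. Pools were incubated with 200 nmole of a 16-mer random double-stranded DNA library in Tris/NaCl/DTT/glycerol buffer at room temperature for 30 min. They were then washed, crosslinked with 0.1% formaldehyde, proximity-ligated (BsaI/T4 ligase, 1 h, 37 °C), PCR-amplified and sequenced on an Illumina NextSeq500. Binding signal is each 6-mer's read frequency for a factor divided by its frequency for the GST control.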

ELK1 = target: T2, ELK1 (Homo sapiens, UniProt P19419 1-428)
T2 sequence: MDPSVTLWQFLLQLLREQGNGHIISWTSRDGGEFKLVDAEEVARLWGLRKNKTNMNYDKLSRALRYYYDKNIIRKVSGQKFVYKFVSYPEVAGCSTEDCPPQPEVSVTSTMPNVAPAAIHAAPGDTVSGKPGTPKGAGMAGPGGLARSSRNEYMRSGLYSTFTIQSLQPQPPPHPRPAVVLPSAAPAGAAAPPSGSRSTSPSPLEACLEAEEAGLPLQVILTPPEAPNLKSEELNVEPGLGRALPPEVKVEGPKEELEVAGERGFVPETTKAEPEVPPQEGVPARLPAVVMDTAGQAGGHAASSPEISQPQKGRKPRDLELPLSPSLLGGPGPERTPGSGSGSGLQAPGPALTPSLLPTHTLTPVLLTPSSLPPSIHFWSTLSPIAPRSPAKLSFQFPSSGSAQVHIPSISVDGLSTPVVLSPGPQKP
Outline: as §1

GABPA = target: T3, GABPA (Homo sapiens, UniProt Q06546 1-454)
T3 sequence: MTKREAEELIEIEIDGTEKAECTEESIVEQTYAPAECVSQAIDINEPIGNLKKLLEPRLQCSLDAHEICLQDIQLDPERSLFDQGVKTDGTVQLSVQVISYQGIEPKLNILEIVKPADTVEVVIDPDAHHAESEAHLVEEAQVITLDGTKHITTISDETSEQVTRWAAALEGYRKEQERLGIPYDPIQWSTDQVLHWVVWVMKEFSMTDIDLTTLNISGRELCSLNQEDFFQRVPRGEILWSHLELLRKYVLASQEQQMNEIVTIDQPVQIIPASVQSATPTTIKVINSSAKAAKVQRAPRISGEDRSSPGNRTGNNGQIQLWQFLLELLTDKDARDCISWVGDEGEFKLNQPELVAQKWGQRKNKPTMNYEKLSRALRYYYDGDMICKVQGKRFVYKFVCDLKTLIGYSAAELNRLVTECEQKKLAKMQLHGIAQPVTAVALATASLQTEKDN
Outline: as §1

ERG = target: T4, ERG (Homo sapiens, UniProt P11308 1-479)
T4 sequence: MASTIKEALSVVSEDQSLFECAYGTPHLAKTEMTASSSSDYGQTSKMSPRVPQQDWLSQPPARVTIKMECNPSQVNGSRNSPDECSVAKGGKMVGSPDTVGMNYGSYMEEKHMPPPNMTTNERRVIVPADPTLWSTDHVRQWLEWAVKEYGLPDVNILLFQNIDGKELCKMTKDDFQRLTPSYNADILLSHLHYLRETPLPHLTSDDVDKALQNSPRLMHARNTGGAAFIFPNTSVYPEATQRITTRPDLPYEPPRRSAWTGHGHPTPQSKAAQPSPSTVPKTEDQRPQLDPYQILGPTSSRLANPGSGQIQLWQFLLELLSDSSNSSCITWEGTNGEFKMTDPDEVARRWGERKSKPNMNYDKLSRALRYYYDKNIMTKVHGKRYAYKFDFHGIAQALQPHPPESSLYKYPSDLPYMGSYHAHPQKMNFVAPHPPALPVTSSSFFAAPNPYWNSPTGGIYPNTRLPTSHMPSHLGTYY
Outline: as §1

ELF1 = ELF1 (Homo sapiens, UniProt P32519 1-619)
Outline: as §1

EHF = target: T5, EHF (Homo sapiens, UniProt Q9NZC4 1-300)
T5 sequence: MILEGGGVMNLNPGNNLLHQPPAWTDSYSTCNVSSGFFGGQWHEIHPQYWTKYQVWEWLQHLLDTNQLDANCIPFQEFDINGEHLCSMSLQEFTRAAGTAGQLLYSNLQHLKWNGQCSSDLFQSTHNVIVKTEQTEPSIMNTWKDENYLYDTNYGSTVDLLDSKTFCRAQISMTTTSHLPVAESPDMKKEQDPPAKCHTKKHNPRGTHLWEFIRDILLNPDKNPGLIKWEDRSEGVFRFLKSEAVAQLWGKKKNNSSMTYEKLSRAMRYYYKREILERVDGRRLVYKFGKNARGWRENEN
Outline: as §1

SPI1 = SPI1 (Homo sapiens, UniProt P17947 1-270)
Outline: as §1

SPIB = SPIB (Homo sapiens, UniProt Q01892 1-262)
Outline: as §1

ELK3 = target: T6, ELK3 (Homo sapiens, UniProt P41970 1-407)
T6 sequence: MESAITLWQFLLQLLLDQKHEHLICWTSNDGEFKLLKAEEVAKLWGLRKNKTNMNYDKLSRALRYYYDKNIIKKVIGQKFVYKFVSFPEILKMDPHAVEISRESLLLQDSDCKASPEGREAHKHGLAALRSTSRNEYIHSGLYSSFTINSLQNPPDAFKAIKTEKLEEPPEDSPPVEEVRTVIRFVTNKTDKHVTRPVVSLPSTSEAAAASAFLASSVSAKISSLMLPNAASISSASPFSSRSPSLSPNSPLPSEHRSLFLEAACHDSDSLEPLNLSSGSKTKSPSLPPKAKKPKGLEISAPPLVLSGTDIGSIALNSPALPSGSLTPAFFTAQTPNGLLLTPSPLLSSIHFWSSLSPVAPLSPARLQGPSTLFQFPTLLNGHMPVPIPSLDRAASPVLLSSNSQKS
Outline: as §1

Sequence of ELF1 (P32519 whole entry): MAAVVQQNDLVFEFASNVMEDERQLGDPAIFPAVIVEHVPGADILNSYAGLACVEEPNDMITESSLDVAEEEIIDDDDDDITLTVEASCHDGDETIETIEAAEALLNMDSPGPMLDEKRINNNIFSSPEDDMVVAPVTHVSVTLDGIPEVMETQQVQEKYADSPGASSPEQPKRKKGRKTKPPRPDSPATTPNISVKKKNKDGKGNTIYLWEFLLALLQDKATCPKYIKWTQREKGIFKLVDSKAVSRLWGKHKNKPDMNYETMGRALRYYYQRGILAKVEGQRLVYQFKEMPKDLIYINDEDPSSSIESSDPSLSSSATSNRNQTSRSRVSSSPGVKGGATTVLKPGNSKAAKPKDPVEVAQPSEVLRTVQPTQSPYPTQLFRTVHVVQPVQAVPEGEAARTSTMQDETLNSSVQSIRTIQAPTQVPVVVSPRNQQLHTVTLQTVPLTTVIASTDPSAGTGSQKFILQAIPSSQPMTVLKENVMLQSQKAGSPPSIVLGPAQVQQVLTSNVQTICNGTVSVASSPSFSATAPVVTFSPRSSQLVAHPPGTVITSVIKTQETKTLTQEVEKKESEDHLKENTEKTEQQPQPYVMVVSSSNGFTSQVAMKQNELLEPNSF
Sequence of SPIB (Q01892 whole entry): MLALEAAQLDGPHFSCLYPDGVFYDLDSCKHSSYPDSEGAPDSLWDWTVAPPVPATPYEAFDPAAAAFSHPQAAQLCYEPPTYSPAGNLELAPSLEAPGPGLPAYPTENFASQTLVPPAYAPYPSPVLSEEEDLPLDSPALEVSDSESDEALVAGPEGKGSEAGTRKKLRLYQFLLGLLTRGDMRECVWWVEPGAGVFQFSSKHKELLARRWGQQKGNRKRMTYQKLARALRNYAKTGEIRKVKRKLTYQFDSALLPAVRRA

ATGTTC
binding signal (FLI1): 1.19 fold enrichment (6-mer frequency, TF over GST control) | binding signal (ELK1): 1.28 fold enrichment (6-mer frequency, TF over GST control) | binding signal (GABPA): 1.18 fold enrichment (6-mer frequency, TF over GST control) | binding signal (ERG): 1.21 fold enrichment (6-mer frequency, TF over GST control) | binding signal (ELF1): 1.21 fold enrichment (6-mer frequency, TF over GST control) | binding signal (EHF): 1.34 fold enrichment (6-mer frequency, TF over GST control) | binding signal (SPI1): 1.2 fold enrichment (6-mer frequency, TF over GST control) | binding signal (SPIB): 1.22 fold enrichment (6-mer frequency, TF over GST control) | binding signal (ELK3): 1.14 fold enrichment (6-mer frequency, TF over GST control)
